{
  "source": "PubChem BioAssay AID2221",
  "about": "(Broad Institute, 2009)",
  "note": "Out of some 290,000 compounds screened, about 2,200 (0.76%) were called active. For the sample, actives were picked, then their nearest neighbours and some compounds at random. Values without a mark were called inactive. Cut-off read from the data, not from the text of the source: active = inhibition above about 30%; inconclusive = no clear call, values can overlap the other calls; inactive = below that.",
  "data": [
    {"biological_target": "Protein RecA (Mycobacterium tuberculosis (strain ATCC 25618 / H37Rv)) (UniProt P9WHJ3)", "sequence (P9WHJ3 whole entry, looked up)": "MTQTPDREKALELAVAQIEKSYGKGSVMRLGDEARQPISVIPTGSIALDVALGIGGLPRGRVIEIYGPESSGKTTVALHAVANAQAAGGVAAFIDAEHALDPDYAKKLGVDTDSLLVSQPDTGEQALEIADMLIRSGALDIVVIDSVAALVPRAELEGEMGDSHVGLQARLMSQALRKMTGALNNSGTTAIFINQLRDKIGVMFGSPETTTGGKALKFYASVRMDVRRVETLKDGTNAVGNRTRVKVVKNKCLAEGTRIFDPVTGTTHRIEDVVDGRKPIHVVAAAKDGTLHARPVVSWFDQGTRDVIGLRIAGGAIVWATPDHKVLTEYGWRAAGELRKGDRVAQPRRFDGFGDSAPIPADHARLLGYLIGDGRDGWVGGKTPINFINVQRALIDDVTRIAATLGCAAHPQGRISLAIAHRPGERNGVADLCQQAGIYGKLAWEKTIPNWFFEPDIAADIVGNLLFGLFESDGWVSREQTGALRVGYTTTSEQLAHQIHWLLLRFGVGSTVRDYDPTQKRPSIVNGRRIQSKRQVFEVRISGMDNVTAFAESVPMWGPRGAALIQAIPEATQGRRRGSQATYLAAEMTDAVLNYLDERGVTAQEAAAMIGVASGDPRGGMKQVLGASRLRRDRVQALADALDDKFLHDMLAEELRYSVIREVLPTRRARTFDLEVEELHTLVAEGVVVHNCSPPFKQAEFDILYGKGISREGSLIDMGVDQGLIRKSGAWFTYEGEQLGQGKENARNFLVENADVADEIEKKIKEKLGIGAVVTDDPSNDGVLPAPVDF", "assay": "Mtb RecA intein splicing inhibitors, primary screen, biochemical, fluorescence, HTS (AID 2221);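 note: 0% = vehicle wells and 100% = reference inhibitor control wells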", "conditions": "cell-free RecA intein splicing, active compounds read high, concentration not given here", "values": [
      {"smiles": "O=C(Nc1ccccc1-c1nnn(CC(=O)N2CCN(c3ccccc3)CC2)n1)c1cccs1", "inhibition": "0.619%"},
      {"smiles": "Cc1ccc(F)cc1NC(=O)Cc1nn(C)c(=O)c2ccccc12", "inhibition": "-33.8%"},
      {"smiles": "CC/C(=N\\NC(=O)c1c(C)nc2ccccn12)c1ccc(Cl)cc1", "inhibition": "-3.74%"},
      {"smiles": "CCN(CC)C(=O)CN(c1cccc([N+](=O)[O-])c1)S(=O)(=O)c1ccccc1", "inhibition": "0.016%"},
      {"smiles": "C[n+]1ccc(C(=O)NCc2ccccc2)cc1", "inhibition": "1.21%"},
      {"smiles": "CCc1ccccc1N(CC(=O)NCC1CCCO1)C(=O)CCC(=O)Nc1nccs1", "note": "(centres undefined)", "inhibition": "-1.77%"},
      {"smiles": "O=C(Oc1cccc(O)c1)C1CCCCC1", "inhibition": "-20.9%"},
      {"smiles": "O=C(C(Cc1ccccc1)n1cccc1)N1CCN(C2CCCCC2)CC1", "note": "(centres undefined)", "inhibition": "1.21%"},
      {"smiles": "Cc1cc(=O)n2nc(N3CCC(C(=O)Nc4c(F)c(F)c(F)c(F)c4F)CC3)sc2n1", "inhibition": "0.056%"},
      {"smiles": "C=CCn1c(SCC(=O)NCC2CCCO2)nc2sc(C)c(C)c2c1=O", "note": "(centres undefined)", "inhibition": "0.158%"},
      {"smiles": "Cc1noc(C)c1C(=O)N1CCOCC1", "inhibition": "1.19%"},
      {"smiles": "Cc1oc2cc(Br)c(O)c(Br)c2c1C(=O)c1ccccc1", "inhibition": "12.7%"},
      {"smiles": "COc1ccc(OC)c(/C(C)=N\\NC(=O)c2cc3cc(Cl)ccc3n2C)c1", "inhibition": "9.04%"},
      {"smiles": "COc1cc(C(=O)NCc2ccc3c(c2)cc(C)n3C)cc(OC)c1OC", "inhibition": "1.47%"},
      {"smiles": "COCc1cc(C)n(CC(=O)NCC2CCCO2)c(=O)c1C#N", "note": "(centres undefined)", "inhibition": "-0.67%"},
      {"smiles": "O=C(c1ccc(Cl)cc1)c1cnc(Nc2ccccc2)s1", "inhibition": "-1.16%"},
      {"smiles": "COc1ccc(NC(=O)C(NC(C)=O)C(=O)NCc2ccccc2Cl)cc1", "note": "(centres undefined)", "inhibition": "-12.2%"},
      {"smiles": "C[C@H](NC(=O)C1CCN(S(=O)(=O)c2ccccc2)CC1)C(=O)NCc1ccccc1", "inhibition": "1.64%"},
      {"smiles": "COc1ccc(-c2csc(Cc3nc(O)cs3)n2)cc1", "inhibition": "8.96%"},
      {"smiles": "Cc1nn(-c2ccc([N+](=O)[O-])cc2)c(N)c1-c1ccccc1", "inhibition": "0.233%"},
      {"smiles": "CC(C(=O)c1ccc(-c2ccccc2)cc1)[n+]1cccc(Br)c1", "note": "(centres undefined)", "inhibition": "0.227%"},
      {"smiles": "Cc1cc2[nH]ncc2cc1NC(=S)NC(=O)c1ccccc1", "inhibition": "38.6% (active)"},
      {"smiles": "O=c1oc2ccccc2c(NC2CCCCC2)c1NS(=O)(=O)c1ccc(Cl)cc1", "inhibition": "-0.796%"},
      {"smiles": "COc1ccccc1/C=C/C(=O)NC(=S)N1CCOCC1", "inhibition": "1.89%"},
      {"smiles": "CCn1c(CC(=O)Nc2ccccc2)nnc1SCC(=O)N1CCOCC1", "inhibition": "-3.34%"},
      {"smiles": "CCCc1nc2c([nH]1)C(c1cccnc1)C(C#N)=C(N)O2", "note": "(centres undefined)", "inhibition": "-1.72%"},
      {"smiles": "CC1=NNC(=O)C1Cc1c(Cl)cccc1Cl", "note": "(centres undefined)", "inhibition": "90.8% (active)"},
      {"smiles": "O=C(CN(C(=O)c1csnn1)c1cccc(Cl)c1)NC1CCCC1", "inhibition": "-3.49%"},
      {"smiles": "COc1ccc(C(=O)NC2CC(C)(C)NC(C)(C)C2)cc1OC", "inhibition": "0.554%"},
      {"smiles": "CCCNC(=O)CSc1nc(Cc2ccccc2)nc2ccccc12", "inhibition": "15.4%"},
      {"smiles": "S=c1[nH]nc(-c2ccc(Cl)cc2)n1CC1CCCO1", "note": "(centres undefined)", "inhibition": "-1.85%"},
      {"smiles": "CCC(c1nnnn1Cc1ccco1)N(Cc1cc2cc(OC)ccc2[nH]c1=O)C1CCCCC1", "note": "(centres undefined)", "inhibition": "30.6% (active)"},
      {"smiles": "O=C(CN(C(=O)CNC(=O)c1cccs1)c1cccc(F)c1)NC1CCCCC1", "inhibition": "2.36%"},
      {"smiles": "NC(=O)CC[C@@H]1NC(=O)[C@H](CO)NC(=O)c2cc([N+](=O)[O-])cc(I)c2NCC[C@@H](C(N)=O)NC1=O", "inhibition": "30.3% (active)"},
      {"smiles": "NC(=O)C1CCN(C(=O)c2ccc(-c3ccccc3)cc2)CC1", "inhibition": "-3.02%"},
      {"smiles": "COc1ccccc1C1C(C#N)=C(N)Oc2c1c(-c1ccccc1)nn2-c1ccccc1", "note": "(centres undefined)", "inhibition": "35.8% (active)"},
      {"smiles": "COc1cc(CC(=O)N/N=C/c2ccccc2)c([N+](=O)[O-])cc1OC", "inhibition": "-1.27%"},
      {"smiles": "O=S(=O)(c1ccc(-c2ccno2)s1)N1CCCCC1", "inhibition": "0.0995%"},
      {"smiles": "O=S(=O)(c1cnccc1N1CCN(/N=C/c2ccc(Br)cc2)CC1)N1CCCCC1", "inhibition": "-5.35%"},
      {"smiles": "CCC(=C/c1sc2ccc3ccccc3c2[n+]1C)/C=C1\\Sc2ccc3ccccc3c2N1C", "inhibition": "-0.0609%"},
      {"smiles": "CC1CN(C(=O)CCC(=O)NCCCN2CCC(Cc3ccccc3)CC2)c2cc(Cl)ccc2O1", "note": "(centres undefined)", "inhibition": "4.67%"},
      {"smiles": "O=S(=O)(O)Oc1c[nH]c2ccccc12", "inhibition": "75% (active)"},
      {"smiles": "CC(C)C(NC(=O)C1CCC(C(C)(C)C)CC1)C(=O)NCCCN1CCCCC1", "note": "(centres undefined)", "inhibition": "0.406%"},
      {"smiles": "COC(=O)C1=C(Nc2ccc(C)cc2)C=C(C)C(C(=O)OC)C1c1ccc(F)cc1", "note": "(centres undefined)", "inhibition": "-4.47%"},
      {"smiles": "COc1ccc(COC(=O)NC(C(=O)O)c2ccccc2)cc1", "note": "(centres undefined)", "inhibition": "-3.65%"},
      {"smiles": "Cc1ccc([N+](=O)[O-])c(OCCCNCC(C)O)c1", "note": "(centres undefined)", "inhibition": "-0.0235%"},
      {"smiles": "O=[N+]([O-])c1c(NCCO)cc(Sc2nc3ccccc3s2)c2nonc12", "inhibition": "94.4% (active)"},
      {"smiles": "Cc1ccc(CNC(=O)COc2ccc3c(c2)CCC3)cc1", "inhibition": "1.94%"},
      {"smiles": "COc1ccc(N2CCN(C(C)=C3C(=O)c4ccccc4C3=O)CC2)cc1", "inhibition": "-1.11%"},
      {"smiles": "Cc1nn(Cc2ccccc2)c2c1C(c1ccccc1)C(C#N)=C(N)O2", "note": "(centres undefined)", "inhibition": "66.3% (active)"},
      {"smiles": "CC(=O)Oc1ccc(N(C(C)=O)S(=O)(=O)c2ccc3ccccc3c2)cc1Br", "inhibition": "36.3% (active)"},
      {"smiles": "CC(=O)c1cccc(NC(=O)c2ccncc2)c1", "inhibition": "-0.301%"},
      {"smiles": "O=C(Nc1ccccc1)c1nnsc1S(=O)(=O)c1ccc(Cl)cc1", "inhibition": "70% (active)"},
      {"smiles": "CCN1CCN(C(c2cccnc2)c2cc(Cl)c3cccnc3c2O)CC1", "note": "(centres undefined)", "inhibition": "70% (active)"},
      {"smiles": "COc1ccc(-c2csc(Nc3ccc(O)cc3)n2)cc1", "inhibition": "33.3% (active)"},
      {"smiles": "Cc1ccc(-c2nc(SCC(=O)Nc3ccccc3OC(F)F)c3c(C)c(C(=O)O)sc3n2)cc1", "inhibition": "2.99%"},
      {"smiles": "CCOc1ccc(NC(=O)c2nc(SCC)ncc2Cl)cc1", "inhibition": "-3.31%"},
      {"smiles": "COc1cc(/C(=C/c2ccccc2)c2ccccc2)c2c(c1)oc1ccccc12", "inhibition": "-0.274%"},
      {"smiles": "Cc1cc(C)n2nc(CNS(=O)(=O)c3c(F)c(F)c(F)c(F)c3F)nc2n1", "inhibition": "33% (active)"},
      {"smiles": "CCOC(=O)CSc1nc(C)c(Oc2ccc(Cl)cc2Cl)c(=O)[nH]1", "inhibition": "1.85%"},
      {"smiles": "O=C1Nc2cc(C(=O)N3CCC(N4CCCCC4)CC3)ccc2S/C1=C\\c1ccccc1", "inhibition": "1.2%"},
      {"smiles": "Cc1ccc(NC(=O)CSc2nnc(CNC(=O)c3ccccc3F)o2)cc1", "inhibition": "-1.52%"},
      {"smiles": "CCN(CC)c1ccc2cc(C(N)=O)/c(=N\\NC(=O)c3ccncc3)oc2c1", "inhibition": "-24.7%"},
      {"smiles": "CCOC(=O)c1ccc(NC(=O)c2cc(=O)[nH]c3ccccc23)cc1", "inhibition": "-5.09%"},
      {"smiles": "O=C(Oc1ccc(Br)cc1C(=S)N1CCOCC1)c1cccc([N+](=O)[O-])c1", "inhibition": "32.3% (active)"},
      {"smiles": "COCCN1CCN(C(=O)c2cc(COc3ccc(F)cc3Cl)on2)CC1", "inhibition": "-1.15%"},
      {"smiles": "CC(=O)N1CC(=O)N(CC(=O)Nc2ccc(Br)cc2)C1=S", "inhibition": "-3.4%"},
      {"smiles": "Cc1[nH]c2ccccc2c1C(=O)CN1CCCC(C)C1", "note": "(centres undefined)", "inhibition": "-2.48%"},
      {"smiles": "CCN(CCNC(=O)C1=C(C)C(=O)OC12CCC(C)CC2)c1ccccc1", "note": "(centres undefined)", "inhibition": "-9.04%"},
      {"smiles": "O=C(CCCN1C(=O)/C(=C/c2ccccc2)SC1=S)Nc1ccc(O)cc1", "inhibition": "45.1% (active)"},
      {"smiles": "O=C1C(=O)N(CC2COc3ccccc3O2)c2ccccc21", "note": "(centres undefined)", "inhibition": "6.05%"},
      {"smiles": "CCCNC(=O)OC[C@H]1O[C@H](CCO/N=C/[C@@H](NS(=O)(=O)c2ccc(C)cc2)[C@H](C)/C=C/CC(=O)OC)C=C[C@@H]1Oc1ccc(OC)cc1", "inhibition": "4.43%"},
      {"smiles": "CCOC(=O)C1Cn2c(nc3c(c2=O)C(C)(CC)Cc2ccccc2-3)S1", "note": "(centres undefined)", "inhibition": "-3.72%"},
      {"smiles": "Oc1ccc(/C=N/Nc2nc(-c3ccccc3F)nc3ccccc23)c(O)c1", "inhibition": "10.7%"},
      {"smiles": "CCOC(=O)c1c(-c2ccc(C)cc2)csc1/N=C(\\C)C1=C(O)c2ccccc2C1=O", "inhibition": "-0.167%"},
      {"smiles": "O=C1CC(c2ccccc2)=NN1c1ccc([N+](=O)[O-])cc1", "inhibition": "54.9% (active)"},
      {"smiles": "CCSc1ncc(Cl)c(C(=O)Nc2cc(C)ccc2C)n1", "inhibition": "-2.65%"},
      {"smiles": "S=C(NCC1COc2ccccc2O1)Nc1ccc(Br)cc1", "note": "(centres undefined)", "inhibition": "2.68%"},
      {"smiles": "NC1=NN(c2cccc(C(=O)O)c2)C(=O)C1", "inhibition": "83.8% (active)"},
      {"smiles": "Cc1ccc(-n2nc3c(=O)n(C(C)C(=O)NCc4ccc5c(c4)OCO5)nc(C)c3c2C)cc1", "note": "(centres undefined)", "inhibition": "3.2%"},
      {"smiles": "CN(C)c1ccc(/C=C2\\NC(=S)N(Cc3ccccc3)C2=O)cc1", "inhibition": "-1.92%"},
      {"smiles": "Cc1cccc(C)c1NC(=S)N(Cc1cccnc1)Cc1ccccc1Cl", "inhibition": "2.64%"},
      {"smiles": "CC(OC(=O)CNC(=O)c1cccc(F)c1)C(=O)NC1CCCCC1C", "note": "(centres undefined)", "inhibition": "-0.912%"},
      {"smiles": "Cc1ccccc1Cn1c(=O)[nH]c2ccccc21", "inhibition": "3.55%"},
      {"smiles": "CCNC(=O)CSc1nc(-c2ccccc2)cs1", "inhibition": "0.44%"},
      {"smiles": "COc1cc(/C=C2/C(=O)NN(c3cccc(Cl)c3)C2=O)cc(Br)c1O", "inhibition": "9.85%"},
      {"smiles": "Cc1cc(C)c2c3c(sc2n1)C(c1ccccc1)C(C#N)=C(N)O3", "note": "(centres undefined)", "inhibition": "-1.99%"},
      {"smiles": "Oc1ccc(N=Cc2sc3ccccc3c2Cl)cc1", "inhibition": "34.2% (active)"},
      {"smiles": "O=C1NC(c2ccc(-c3ccccc3[N+](=O)[O-])o2)C(C(=O)c2ccc(Cl)cc2)C(O)(C(F)(F)F)N1", "note": "(centres undefined)", "inhibition": "45% (active)"},
      {"smiles": "O=C(NCCCn1ccnc1)c1cc2c(s1)CCCC2", "inhibition": "1.03%"},
      {"smiles": "N#CCc1c(C#N)c(N)nc(N2CCCC2)c1C#N", "inhibition": "0.638%"},
      {"smiles": "Cc1ccc(-n2c(=O)cc(N3CCN(Cc4ccccc4)CC3)[nH]c2=O)cc1", "inhibition": "-1.51%"},
      {"smiles": "COc1cccc(CNC(=O)C2CCCN(c3ncnc4c3nc3n4CCCCC3)C2)c1", "note": "(centres undefined)", "inhibition": "3.28%"},
      {"smiles": "C=CS(=O)c1sc(Cl)c(N2CCOCC2)c1[N+](=O)[O-]", "note": "(centres undefined)", "inhibition": "33.8% (active)"}
    ]}
  ]
}
